How the values were obtained:
Assay in all cases: DAPPL (digital affinity profiling via proximity ligation, sequencing); 10 mM Tris-HCl pH 7.5, 50 mM NaCl, 1 mM DTT, 4% glycerol, room temperature, 30 min; GST-TFs on glutathione beads, 16-mer random dsDNA library, 0.1% formaldehyde crosslink after washing; high values mean tight binding
FLI1 = biological target: T1, FLI1 (Homo sapiens, UniProt Q01543 1-452); settings: protein: recombinant; tags: N-terminal GST; dsDNA, one strand shown
T1 sequence: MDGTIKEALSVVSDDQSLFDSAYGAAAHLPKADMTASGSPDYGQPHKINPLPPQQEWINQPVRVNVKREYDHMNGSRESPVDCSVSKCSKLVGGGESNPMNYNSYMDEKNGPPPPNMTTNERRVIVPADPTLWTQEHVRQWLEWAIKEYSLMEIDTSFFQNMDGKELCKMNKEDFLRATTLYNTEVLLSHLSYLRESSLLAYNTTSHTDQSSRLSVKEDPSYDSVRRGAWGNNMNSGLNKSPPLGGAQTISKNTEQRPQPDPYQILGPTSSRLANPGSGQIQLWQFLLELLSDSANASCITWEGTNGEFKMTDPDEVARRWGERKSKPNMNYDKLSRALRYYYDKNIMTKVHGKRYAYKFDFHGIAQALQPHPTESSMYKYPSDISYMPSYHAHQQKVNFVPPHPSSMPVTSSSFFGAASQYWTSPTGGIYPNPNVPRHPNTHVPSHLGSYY
Summary of the method: (§1)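 Beads coated with glutathione captured GST-fused human transcription factors that had been expressed in yeast, and the factors were then given DNA barcodes and pooled with a tag-only sample. The pools were incubated with 200 nmole of a random double-stranded 16-mer DNA library in Tris/NaCl/DTT/glycerol buffer for 30 min at room temperature, washed, crosslinked with 0.1% formaldehyde and proximity-ligated with BsaI/T4 ligase at 37 °C for 1 h. PCR amplification and Illumina NextSeq500 sequencing came last. Binding signal is each hexamer's read frequency for a factor divided by its frequency for the tag-only sample.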

ELK1 = biological target: T2, ELK1 (Homo sapiens, UniProt P19419 1-428); settings: protein: recombinant; tags: N-terminal GST; dsDNA, one strand shown
T2 sequence: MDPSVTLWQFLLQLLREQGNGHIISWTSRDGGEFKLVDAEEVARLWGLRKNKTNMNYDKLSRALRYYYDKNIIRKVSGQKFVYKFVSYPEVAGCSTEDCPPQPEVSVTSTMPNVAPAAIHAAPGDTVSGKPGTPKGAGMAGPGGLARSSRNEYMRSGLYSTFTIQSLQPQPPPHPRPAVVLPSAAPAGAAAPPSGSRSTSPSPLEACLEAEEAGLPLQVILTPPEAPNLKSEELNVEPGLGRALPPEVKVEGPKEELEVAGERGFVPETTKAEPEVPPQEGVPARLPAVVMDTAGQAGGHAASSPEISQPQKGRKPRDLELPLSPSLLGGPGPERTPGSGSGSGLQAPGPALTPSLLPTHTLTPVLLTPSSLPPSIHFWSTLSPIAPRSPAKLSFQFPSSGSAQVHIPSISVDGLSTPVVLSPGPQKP
Summary of the method: as §1

GABPA = biological target: T3, GABPA (Homo sapiens, UniProt Q06546 1-454); settings: protein: recombinant; tags: N-terminal GST; dsDNA, one strand shown
T3 sequence: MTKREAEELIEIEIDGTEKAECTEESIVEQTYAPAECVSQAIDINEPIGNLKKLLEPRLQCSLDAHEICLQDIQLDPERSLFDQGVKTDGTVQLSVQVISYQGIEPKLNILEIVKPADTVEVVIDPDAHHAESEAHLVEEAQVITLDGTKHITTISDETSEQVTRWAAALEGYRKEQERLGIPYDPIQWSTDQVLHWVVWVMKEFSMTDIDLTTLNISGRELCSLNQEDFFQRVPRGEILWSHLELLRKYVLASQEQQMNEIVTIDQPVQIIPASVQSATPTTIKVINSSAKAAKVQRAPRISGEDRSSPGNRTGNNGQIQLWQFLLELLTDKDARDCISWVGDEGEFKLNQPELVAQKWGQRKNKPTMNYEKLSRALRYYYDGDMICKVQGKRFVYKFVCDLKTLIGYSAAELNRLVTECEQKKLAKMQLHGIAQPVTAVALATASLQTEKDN
Summary of the method: as §1

ERG = biological target: T4, ERG (Homo sapiens, UniProt P11308 1-479); settings: protein: recombinant; tags: N-terminal GST; dsDNA, one strand shown
T4 sequence: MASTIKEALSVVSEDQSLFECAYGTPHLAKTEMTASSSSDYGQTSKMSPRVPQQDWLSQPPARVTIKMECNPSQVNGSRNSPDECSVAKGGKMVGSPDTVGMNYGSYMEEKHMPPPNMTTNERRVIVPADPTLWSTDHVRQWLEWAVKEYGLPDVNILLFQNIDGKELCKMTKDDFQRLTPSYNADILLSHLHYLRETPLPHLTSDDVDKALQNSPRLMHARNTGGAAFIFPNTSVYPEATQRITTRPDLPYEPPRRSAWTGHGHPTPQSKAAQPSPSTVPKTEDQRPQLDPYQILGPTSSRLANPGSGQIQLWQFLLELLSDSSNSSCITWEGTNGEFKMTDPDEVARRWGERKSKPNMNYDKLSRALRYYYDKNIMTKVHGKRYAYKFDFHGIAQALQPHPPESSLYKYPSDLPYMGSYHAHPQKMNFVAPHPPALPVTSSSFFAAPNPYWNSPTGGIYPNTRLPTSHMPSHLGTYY
Summary of the method: as §1

ELF1 = ELF1 (Homo sapiens, UniProt P32519 1-619); settings: protein: recombinant; tags: N-terminal GST; dsDNA, one strand shown
Chain of ELF1 (P32519 whole entry): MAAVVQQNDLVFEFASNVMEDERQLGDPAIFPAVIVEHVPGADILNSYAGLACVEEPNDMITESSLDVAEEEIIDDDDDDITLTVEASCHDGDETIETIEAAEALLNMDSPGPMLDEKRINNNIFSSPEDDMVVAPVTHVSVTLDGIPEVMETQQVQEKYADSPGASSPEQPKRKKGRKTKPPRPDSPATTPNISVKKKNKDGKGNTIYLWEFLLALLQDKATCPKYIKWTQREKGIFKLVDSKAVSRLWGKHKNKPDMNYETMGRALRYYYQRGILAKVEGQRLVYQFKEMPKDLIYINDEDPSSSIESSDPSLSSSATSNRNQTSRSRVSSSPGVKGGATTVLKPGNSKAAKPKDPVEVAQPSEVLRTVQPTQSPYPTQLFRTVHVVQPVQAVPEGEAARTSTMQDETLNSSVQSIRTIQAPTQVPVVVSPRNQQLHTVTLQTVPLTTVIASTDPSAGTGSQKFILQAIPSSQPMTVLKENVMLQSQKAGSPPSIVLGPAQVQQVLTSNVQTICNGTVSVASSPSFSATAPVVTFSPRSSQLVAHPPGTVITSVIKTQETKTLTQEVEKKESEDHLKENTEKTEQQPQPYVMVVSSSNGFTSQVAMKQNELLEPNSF
Summary of the method: as §1

EHF = biological target: T5, EHF (Homo sapiens, UniProt Q9NZC4 1-300); settings: protein: recombinant; tags: N-terminal GST; dsDNA, one strand shown
T5 sequence: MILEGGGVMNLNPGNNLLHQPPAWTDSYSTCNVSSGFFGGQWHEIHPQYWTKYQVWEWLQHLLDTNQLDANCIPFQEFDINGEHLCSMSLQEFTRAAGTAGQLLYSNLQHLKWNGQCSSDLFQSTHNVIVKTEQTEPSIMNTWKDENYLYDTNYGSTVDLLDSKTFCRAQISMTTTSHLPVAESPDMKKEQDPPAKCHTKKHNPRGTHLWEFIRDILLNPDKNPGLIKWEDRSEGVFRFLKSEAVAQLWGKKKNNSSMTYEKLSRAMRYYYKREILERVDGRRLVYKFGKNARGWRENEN
Summary of the method: as §1

SPI1 = SPI1 (Homo sapiens, UniProt P17947 1-270); settings: protein: recombinant; tags: N-terminal GST; dsDNA, one strand shown
Summary of the method: as §1

SPIB = SPIB (Homo sapiens, UniProt Q01892 1-262); settings: protein: recombinant; tags: N-terminal GST; dsDNA, one strand shown
Chain of SPIB (Q01892 whole entry): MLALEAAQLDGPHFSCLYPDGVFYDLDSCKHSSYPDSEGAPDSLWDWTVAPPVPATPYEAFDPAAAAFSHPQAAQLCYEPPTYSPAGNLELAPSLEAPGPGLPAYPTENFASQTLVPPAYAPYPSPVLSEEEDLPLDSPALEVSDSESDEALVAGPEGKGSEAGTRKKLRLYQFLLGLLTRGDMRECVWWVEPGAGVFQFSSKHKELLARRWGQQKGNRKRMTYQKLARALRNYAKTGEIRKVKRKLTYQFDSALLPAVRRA
Summary of the method: as §1

ELK3 = biological target: T6, ELK3 (Homo sapiens, UniProt P41970 1-407); settings: protein: recombinant; tags: N-terminal GST; dsDNA, one strand shown
T6 sequence: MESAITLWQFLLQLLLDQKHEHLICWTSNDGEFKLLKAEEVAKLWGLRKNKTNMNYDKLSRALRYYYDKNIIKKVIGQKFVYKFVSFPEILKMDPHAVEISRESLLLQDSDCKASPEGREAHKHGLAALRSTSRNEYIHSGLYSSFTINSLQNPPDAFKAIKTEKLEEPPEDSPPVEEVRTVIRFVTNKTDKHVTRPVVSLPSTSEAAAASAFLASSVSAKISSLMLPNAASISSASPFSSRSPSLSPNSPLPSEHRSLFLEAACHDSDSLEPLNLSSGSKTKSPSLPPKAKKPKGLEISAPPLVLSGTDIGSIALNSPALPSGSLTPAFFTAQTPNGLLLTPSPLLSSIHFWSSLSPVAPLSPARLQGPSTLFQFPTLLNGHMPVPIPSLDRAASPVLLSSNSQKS
Summary of the method: as §1

FEV = biological target: T7, FEV (Homo sapiens, UniProt Q99581 1-238); settings: protein: recombinant; tags: N-terminal GST; dsDNA, one strand shown
T7 sequence: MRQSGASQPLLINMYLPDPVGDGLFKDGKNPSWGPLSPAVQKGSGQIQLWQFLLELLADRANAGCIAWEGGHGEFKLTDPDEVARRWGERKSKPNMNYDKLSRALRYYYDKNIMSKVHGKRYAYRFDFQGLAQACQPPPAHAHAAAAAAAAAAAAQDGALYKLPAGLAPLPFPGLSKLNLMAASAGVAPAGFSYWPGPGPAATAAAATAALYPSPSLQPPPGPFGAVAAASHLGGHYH
Summary of the method: as §1

ETV5 = ETV5 (Homo sapiens, UniProt P41161 1-510); settings: protein: recombinant; tags: N-terminal GST; dsDNA, one strand shown
Chain of ETV5 (P41161 whole entry): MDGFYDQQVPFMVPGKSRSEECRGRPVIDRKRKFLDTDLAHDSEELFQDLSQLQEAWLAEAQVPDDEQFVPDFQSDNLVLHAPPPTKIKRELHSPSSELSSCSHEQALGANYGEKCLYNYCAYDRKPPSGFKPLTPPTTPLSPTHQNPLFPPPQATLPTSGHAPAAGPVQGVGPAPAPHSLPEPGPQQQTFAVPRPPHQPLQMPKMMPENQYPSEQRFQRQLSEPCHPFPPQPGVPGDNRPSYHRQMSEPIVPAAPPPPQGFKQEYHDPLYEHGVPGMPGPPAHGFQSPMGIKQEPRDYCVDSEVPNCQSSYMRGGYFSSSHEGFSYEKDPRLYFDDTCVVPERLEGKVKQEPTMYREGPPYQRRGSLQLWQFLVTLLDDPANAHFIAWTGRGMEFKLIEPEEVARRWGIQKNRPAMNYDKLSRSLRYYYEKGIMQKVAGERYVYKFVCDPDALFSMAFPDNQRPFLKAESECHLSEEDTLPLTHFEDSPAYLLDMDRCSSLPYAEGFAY
Summary of the method: as §1

HSF1 = HSF1 (Homo sapiens, UniProt Q00613 1-529); settings: protein: recombinant; tags: N-terminal GST; chain copies: 3; dsDNA, one strand shown
Chain of HSF1 (Q00613 whole entry): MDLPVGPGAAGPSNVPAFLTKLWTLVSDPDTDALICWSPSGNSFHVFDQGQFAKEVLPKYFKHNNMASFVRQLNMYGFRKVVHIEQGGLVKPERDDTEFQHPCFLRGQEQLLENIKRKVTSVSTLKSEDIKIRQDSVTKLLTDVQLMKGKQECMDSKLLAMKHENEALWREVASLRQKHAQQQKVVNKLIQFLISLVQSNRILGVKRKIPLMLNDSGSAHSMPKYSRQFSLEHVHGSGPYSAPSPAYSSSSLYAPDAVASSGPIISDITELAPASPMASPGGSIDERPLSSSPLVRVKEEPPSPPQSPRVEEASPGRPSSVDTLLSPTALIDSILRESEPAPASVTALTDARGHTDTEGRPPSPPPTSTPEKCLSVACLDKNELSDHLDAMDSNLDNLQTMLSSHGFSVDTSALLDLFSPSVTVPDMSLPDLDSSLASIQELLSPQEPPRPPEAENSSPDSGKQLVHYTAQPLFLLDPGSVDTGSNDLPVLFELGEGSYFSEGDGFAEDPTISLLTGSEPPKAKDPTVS
Summary of the method: as §1

SPIC = biological target: T8, SPIC (Homo sapiens, UniProt Q8N5J4 1-248); settings: protein: recombinant; tags: N-terminal GST; dsDNA, one strand shown
T8 sequence: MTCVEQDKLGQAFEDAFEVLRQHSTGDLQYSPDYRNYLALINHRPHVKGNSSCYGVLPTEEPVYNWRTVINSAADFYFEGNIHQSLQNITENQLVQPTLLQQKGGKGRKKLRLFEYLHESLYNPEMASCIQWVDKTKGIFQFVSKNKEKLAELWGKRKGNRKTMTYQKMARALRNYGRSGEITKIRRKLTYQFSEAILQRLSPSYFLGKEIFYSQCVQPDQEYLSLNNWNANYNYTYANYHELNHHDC
Summary of the method: as §1

ELF4 = ELF4 (Homo sapiens, UniProt Q99607 1-663); settings: protein: recombinant; tags: N-terminal GST; dsDNA, one strand shown
Chain of ELF4 (Q99607 whole entry): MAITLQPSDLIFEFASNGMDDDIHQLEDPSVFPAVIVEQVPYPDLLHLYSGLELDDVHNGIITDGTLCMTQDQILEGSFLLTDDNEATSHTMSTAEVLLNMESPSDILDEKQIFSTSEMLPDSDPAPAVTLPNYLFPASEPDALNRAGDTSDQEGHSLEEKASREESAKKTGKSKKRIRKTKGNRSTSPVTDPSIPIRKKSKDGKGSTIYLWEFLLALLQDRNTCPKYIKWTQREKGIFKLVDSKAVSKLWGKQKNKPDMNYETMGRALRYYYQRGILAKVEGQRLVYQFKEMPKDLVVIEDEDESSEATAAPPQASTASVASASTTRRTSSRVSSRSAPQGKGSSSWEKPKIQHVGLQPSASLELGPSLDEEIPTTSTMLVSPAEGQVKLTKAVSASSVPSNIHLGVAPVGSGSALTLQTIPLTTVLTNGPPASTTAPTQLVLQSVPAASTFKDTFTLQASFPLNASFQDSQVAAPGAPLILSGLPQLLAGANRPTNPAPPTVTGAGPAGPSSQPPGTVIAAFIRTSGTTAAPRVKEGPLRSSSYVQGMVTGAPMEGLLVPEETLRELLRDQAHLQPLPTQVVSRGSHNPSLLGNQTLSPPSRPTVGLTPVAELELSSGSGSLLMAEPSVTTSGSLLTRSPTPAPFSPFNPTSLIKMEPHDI
Summary of the method: as §1

ELK4 = biological target: T9, ELK4 (Homo sapiens, UniProt P28324-2 1-405); settings: protein: recombinant; tags: N-terminal GST; dsDNA, one strand shown
T9 sequence: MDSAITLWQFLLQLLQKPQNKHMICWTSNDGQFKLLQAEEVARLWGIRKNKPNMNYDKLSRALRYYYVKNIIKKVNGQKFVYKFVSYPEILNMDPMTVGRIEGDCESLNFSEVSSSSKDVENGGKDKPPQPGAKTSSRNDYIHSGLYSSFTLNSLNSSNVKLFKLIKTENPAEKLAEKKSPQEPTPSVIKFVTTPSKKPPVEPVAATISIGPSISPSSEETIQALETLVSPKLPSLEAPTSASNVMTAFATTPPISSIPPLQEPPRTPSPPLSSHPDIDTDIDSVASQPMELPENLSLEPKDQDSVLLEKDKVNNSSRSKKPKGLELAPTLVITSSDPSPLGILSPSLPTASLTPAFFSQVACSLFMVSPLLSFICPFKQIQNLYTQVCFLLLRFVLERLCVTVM
Summary of the method: as §1

ETV2 = biological target: T10, ETV2 (Homo sapiens, UniProt O00321 1-342); settings: protein: recombinant; tags: N-terminal GST; dsDNA, one strand shown
T10 sequence: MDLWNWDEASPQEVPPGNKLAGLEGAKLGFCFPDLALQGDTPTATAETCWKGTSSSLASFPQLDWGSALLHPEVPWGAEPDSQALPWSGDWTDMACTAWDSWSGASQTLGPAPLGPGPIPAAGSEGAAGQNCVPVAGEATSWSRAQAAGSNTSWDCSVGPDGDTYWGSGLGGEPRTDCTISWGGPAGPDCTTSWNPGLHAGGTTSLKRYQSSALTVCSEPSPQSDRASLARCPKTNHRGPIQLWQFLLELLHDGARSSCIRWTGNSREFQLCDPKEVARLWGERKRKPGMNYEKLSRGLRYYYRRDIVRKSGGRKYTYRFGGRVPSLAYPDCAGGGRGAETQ
Summary of the method: as §1

ELF3 = biological target: T11, ELF3 (Homo sapiens, UniProt P78545 1-371); settings: protein: recombinant; tags: N-terminal GST; dsDNA, one strand shown
T11 sequence: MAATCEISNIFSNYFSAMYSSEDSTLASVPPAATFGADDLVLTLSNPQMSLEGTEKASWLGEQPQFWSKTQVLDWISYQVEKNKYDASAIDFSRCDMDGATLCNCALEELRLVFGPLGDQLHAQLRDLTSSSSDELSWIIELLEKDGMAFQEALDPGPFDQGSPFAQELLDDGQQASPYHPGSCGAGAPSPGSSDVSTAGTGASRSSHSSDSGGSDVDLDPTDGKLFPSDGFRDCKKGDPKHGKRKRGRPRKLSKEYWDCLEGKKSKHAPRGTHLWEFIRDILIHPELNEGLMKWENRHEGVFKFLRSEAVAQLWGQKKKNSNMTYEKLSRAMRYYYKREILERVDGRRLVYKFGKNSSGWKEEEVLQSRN
Summary of the method: as §1

CRX = CRX (Homo sapiens, UniProt O43186 1-299); settings: protein: recombinant; tags: N-terminal GST; dsDNA, one strand shown
Chain of CRX (O43186 whole entry): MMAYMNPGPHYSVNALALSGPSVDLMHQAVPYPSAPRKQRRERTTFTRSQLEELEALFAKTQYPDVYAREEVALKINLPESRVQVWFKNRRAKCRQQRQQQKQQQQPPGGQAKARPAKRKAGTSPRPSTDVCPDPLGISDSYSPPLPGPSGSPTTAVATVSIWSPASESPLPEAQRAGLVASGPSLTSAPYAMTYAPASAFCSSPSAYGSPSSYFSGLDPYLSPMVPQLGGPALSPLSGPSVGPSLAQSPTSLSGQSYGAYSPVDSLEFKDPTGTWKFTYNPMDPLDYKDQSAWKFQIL
Summary of the method: as §1

ETV1 = ETV1 (Homo sapiens, UniProt P50549 1-477); settings: protein: recombinant; tags: N-terminal GST; dsDNA, one strand shown
Chain of ETV1 (P50549 whole entry): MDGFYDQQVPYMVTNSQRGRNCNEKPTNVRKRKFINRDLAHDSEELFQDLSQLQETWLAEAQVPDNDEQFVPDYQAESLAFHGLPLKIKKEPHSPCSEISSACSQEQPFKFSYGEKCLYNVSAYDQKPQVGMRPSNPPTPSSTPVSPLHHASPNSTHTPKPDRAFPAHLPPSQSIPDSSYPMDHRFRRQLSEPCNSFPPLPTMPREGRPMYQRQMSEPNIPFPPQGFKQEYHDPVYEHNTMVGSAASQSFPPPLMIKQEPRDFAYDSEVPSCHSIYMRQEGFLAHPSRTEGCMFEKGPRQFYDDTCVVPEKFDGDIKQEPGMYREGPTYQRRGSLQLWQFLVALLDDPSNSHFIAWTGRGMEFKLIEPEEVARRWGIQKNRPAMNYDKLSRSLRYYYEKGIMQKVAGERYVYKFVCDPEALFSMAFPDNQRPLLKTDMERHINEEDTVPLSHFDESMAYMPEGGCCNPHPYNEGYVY
Summary of the method: as §1

For TTATTC, which binding signal (FLI1) is on record?
The binding signal was 1.48 fold enrichment (6-mer frequency, TF over GST control).

And the binding signal (ELK1)?
Its binding signal is 1.41 fold enrichment (6-mer frequency, TF over GST control).

And the binding signal (GABPA)?
Its binding signal is 1.38 fold enrichment (6-mer frequency, TF over GST control).

What about the binding signal (ERG) of the same sequence?
The binding signal was 1.34 fold enrichment (6-mer frequency, TF over GST control).

And the binding signal (ELF1)?
The binding signal was 1.3 fold enrichment (6-mer frequency, TF over GST control).

And the binding signal (EHF)?
Its binding signal is 1.29 fold enrichment (6-mer frequency, TF over GST control).

And the binding signal (SPI1)?
Its binding signal is 1.33 fold enrichment (6-mer frequency, TF over GST control).

What about the binding signal (SPIB) of the same sequence?
Its binding signal is 1.39 fold enrichment (6-mer frequency, TF over GST control).

And the binding signal (ELK3)?
Its binding signal is 1.45 fold enrichment (6-mer frequency, TF over GST control).

And the binding signal (FEV)?
Its binding signal is 1.39 fold enrichment (6-mer frequency, TF over GST control).

And the binding signal (ETV5)?
Its binding signal is 1.33 fold enrichment (6-mer frequency, TF over GST control).

What about the binding signal (HSF1) of the same sequence?
Its binding signal is 2.13 fold enrichment (6-mer frequency, TF over GST control).

What about the binding signal (SPIC) of the same sequence?
The binding signal was 1.45 fold enrichment (6-mer frequency, TF over GST control).

And the binding signal (ELF4)?
The binding signal was 1.41 fold enrichment (6-mer frequency, TF over GST control).

What about the binding signal (ELK4) of the same sequence?
Its binding signal is 1.31 fold enrichment (6-mer frequency, TF over GST control).

And the binding signal (ETV2)?
Its binding signal is 1.54 fold enrichment (6-mer frequency, TF over GST control).

And the binding signal (ELF3)?
Its binding signal is 1.24 fold enrichment (6-mer frequency, TF over GST control).

And the binding signal (CRX)?
The binding signal was 2.37 fold enrichment (6-mer frequency, TF over GST control).

And the binding signal (ETV1)?
Its binding signal is 1.36 fold enrichment (6-mer frequency, TF over GST control).
